Measured values published in PubChem BioAssay (EPA / NIEHS).
The source made the active and inactive calls. The calls were made as follows: active = hit-call score of the fitted dose curve at least 0.9, where 1 is the maximum; inactive = score below 0.9.

Columns and labels:
[1] = BSK_CASM3C_SRB: Viability Assessment in the BioMAP Diversity Plus: CASM3C Assay (AID 2283050); settings: primary human coronary artery smooth muscle cells;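 also: cells exposed to compound for 24 h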
[2] = read-out: Thrombomodulin, THBD (gene 7056); assay: BSK_CASM3C_Thrombomodulin: BioMAP Diversity Plus: CASM3C Assay for Thrombomodulin Biomarker Activity (AID 2283051); settings: primary human coronary artery smooth muscle cells; actives raise or lower the signal;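 also: thrombomodulin protein level measured by ELISA 24 h after dosing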
[3] = read-out: Tissue Factor, F3 (gene 2152); assay: BSK_CASM3C_TissueFactor: BioMAP Diversity Plus: CASM3C Assay for Tissue Factor Biomarker Activity (AID 2283052); settings: primary human coronary artery smooth muscle cells; actives raise or lower the signal;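 also: cell surface tissue factor protein level read by ELISA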
[4] = read-out: Interferon-gamma inducible Protein 10 (IP10), CXCL10 (gene 3627); assay: BSK_hDFCGF_IP10: BioMAP Diversity Plus: hDFCGF Assay for Interferon-gamma inducible Protein 10 (IP10) Biomarker Activity (AID 2283053); settings: primary human foreskin fibroblasts; actives raise or lower the signal
Outline: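 Chemical-treated human skin fibroblasts (primary) were sampled at 24 h for IP-10 by ELISA. Both increases and decreases relative to DMSO were scored.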

[5] = read-out: Urokinase-type plasminogen activator receptor (uPAR), PLAUR (gene 5329); assay: BSK_CASM3C_uPAR: BioMAP Diversity Plus: CASM3C Assay for Urokinase-type plasminogen activator receptor (uPAR) Biomarker Activity (AID 2283054); settings: primary human coronary artery smooth muscle cells; actives raise or lower the signal;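 also: cell-surface uPAR protein level quantified by ELISA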
[6] = read-out: Vascular cell adhesion molecule 1 (VCAM1), VCAM1 (gene 7412); assay: BSK_CASM3C_VCAM1: BioMAP Diversity Plus: CASM3C Assay for Vascular cell adhesion molecule 1 (VCAM1) Biomarker Activity (AID 2283055); settings: primary human coronary artery smooth muscle cells; actives raise or lower the signal;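 also: VCAM-1 protein level quantified by ELISA on the cells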
[7] = read-out: Collagen III, COL3A1 (gene 1281); assay: BSK_hDFCGF_CollagenIII: BioMAP Diversity Plus: hDFCGF Assay for Collagen III Biomarker Activity (AID 2283056); settings: primary human foreskin fibroblasts; actives raise or lower the signal
Outline: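 Human foreskin fibroblast primary cultures sampled 24 h after dosing; Collagen III quantified by ELISA. Signal fitted bidirectionally against DMSO baseline.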

[8] = read-out: Interleukin-8 (IL8), CXCL8 (gene 3576); assay: BSK_hDFCGF_IL8: BioMAP Diversity Plus: hDFCGF Assay for Interleukin-8 (IL8) Biomarker Activity (AID 2283058); settings: primary human foreskin fibroblasts; actives raise or lower the signal
Outline: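 Primary human foreskin fibroblasts (hDFCGF system) dosed with chemical; IL-8 measured by ELISA 24 hours later. Bidirectional curve fitting relative to DMSO baseline; cytotoxicity tracked in parallel cultures by SRB total protein staining.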

[9] = BSK_hDFCGF_Proliferation: Cell Proliferation Assessment in the BioMAP Diversity Plus: hDFCGF Assay (AID 2283059); settings: primary human foreskin fibroblasts;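 also: curves fitted for both rise and fall of signal versus DMSO baseline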
Outline: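 Steps: dose primary human dermal fibroblasts (foreskin); […] fix in 10% TCA; stain with 0.1% SRB; read 560 nm; fit gain or loss of signal against DMSO.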

[10] = read-out: Macrophage colony-stimulating factor (MCSF), CSF1 (gene 1435); assay: BSK_hDFCGF_MCSF: BioMAP Diversity Plus: hDFCGF Assay for Macrophage colony-stimulating factor (MCSF) Biomarker Activity (AID 2283060); settings: primary human foreskin fibroblasts; actives raise or lower the signal
Outline: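 Human foreskin fibroblast primary cultures; M-CSF measured by ELISA 24 hours after chemical dosing. Bidirectional fitting relative to DMSO, with overt cytotoxicity tracked by parallel SRB total-protein staining (0.1% SRB, 10% TCA fixation, 560 nm).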

[11] = BSK_hDFCGF_SRB: Viability Assessment in the BioMAP Diversity Plus: hDFCGF Assay (AID 2283061); settings: primary human foreskin fibroblasts;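 also: cells exposed to compound for 24 h before the read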
Outline: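 Human foreskin fibroblasts in 96-well plates were treated 24 h. Total protein was measured by 0.1% SRB staining after 10% TCA fixation, read at 560 nm. Data were fitted bidirectionally against DMSO.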

[12] = read-out: TIMP metallopeptidase inhibitor 1 (TIMP1), TIMP1 (gene 7076); assay: BSK_hDFCGF_TIMP1: BioMAP Diversity Plus: hDFCGF Assay for TIMP metallopeptidase inhibitor 1 (TIMP1) Biomarker Activity (AID 2283062); settings: primary human foreskin fibroblasts; actives raise or lower the signal
Outline: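 Human foreskin fibroblast primary cultures dosed for 24 h; secreted/surface TIMP-1 quantified by ELISA. Bidirectional curve fitting against DMSO baseline; cytotoxicity tracked in parallel cultures by SRB total-protein staining.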

[13] = read-out: Monokine induced gamma interferon (MIG), CXCL9 (gene 4283); assay: BSK_hDFCGF_MIG: BioMAP Diversity Plus: hDFCGF Assay for Monokine induced gamma interferon (MIG) Biomarker Activity (AID 2283063); settings: primary human foreskin fibroblasts; actives raise or lower the signal
Outline: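 MIG/CXCL9 measured by ELISA 24 h after dosing primary human skin fibroblasts. Activity fitted in both directions against DMSO controls. Cytotoxicity was checked in parallel cultures by SRB staining read at 560 nm.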

[14] = read-out: Matrix Metallopeptidase 1 (MMP1), MMP1 (gene 4312); assay: BSK_hDFCGF_MMP1: BioMAP Diversity Plus: hDFCGF Assay for Matrix Metallopeptidase 1 (MMP1) Biomarker Activity (AID 2283064); settings: primary human foreskin fibroblasts; actives raise or lower the signal
Outline: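 Human foreskin fibroblasts exposed to chemical for 24 h; MMP1 detected by ELISA, with DMSO as baseline for bidirectional fitting.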

[15] = read-out: Vascular cell adhesion molecule 1 (VCAM1), VCAM1 (gene 7412); assay: BSK_hDFCGF_VCAM1: BioMAP Diversity Plus: hDFCGF Assay for Vascular cell adhesion molecule 1 (VCAM1) Biomarker Activity (AID 2283065); settings: primary human foreskin fibroblasts; actives raise or lower the signal;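 as to AC50: VCAM-1 protein level quantified by ELISA after 24 h chemical exposure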
Outline: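 Human foreskin fibroblast primary cells dosed with chemical, VCAM-1 measured by ELISA at 24 h. Bidirectional curve fitting relative to DMSO as negative control/baseline.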

[16] = read-out: Plasminogen activator inhibitor-1 (PAI1), SERPINE1 (gene 5054); assay: BSK_hDFCGF_PAI1: BioMAP Diversity Plus: hDFCGF Assay for Plasminogen activator inhibitor-1 (PAI1) Biomarker Activity (AID 2283066); settings: primary human foreskin fibroblasts; actives raise or lower the signal
Outline: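 Human skin fibroblast cultures receive chemical for 24 h before PAI-1 is measured by ELISA; signal changes are fitted bidirectionally against DMSO-treated wells.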

[17] = read-out: Intercellular Adhesion Molecule 1 (ICAM1), ICAM1 (gene 3383); assay: BSK_KF3CT_ICAM1: BioMAP Diversity Plus: KF3CT Assay for Intercellular Adhesion Molecule 1 (ICAM1) Biomarker Activity (AID 2283067); settings: primary human keratinocytes with fibroblasts; actives raise or lower the signal
Outline: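 Human keratinocyte–foreskin fibroblast co-culture was treated for 24 h. Cell-surface ICAM-1 was quantified by ELISA, fitted bidirectionally relative to DMSO. Cytotoxicity was checked in parallel cultures by SRB total-protein staining.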

[18] = read-out: Interferon-gamma inducible Protein 10 (IP10), CXCL10 (gene 3627); assay: BSK_KF3CT_IP10: BioMAP Diversity Plus: KF3CT Assay for Interferon-gamma inducible Protein 10 (IP10) Biomarker Activity (AID 2283068); settings: primary human keratinocytes with fibroblasts; actives raise or lower the signal
Outline: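 KF3CT co-culture (keratinocytes + foreskin fibroblasts), 24 h compound, IP-10 by ELISA; bidirectional fit vs DMSO baseline.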

[19] = BSK_KF3CT_SRB: Viability Assessment in the BioMAP Diversity Plus: KF3CT Assay (AID 2283069); settings: primary human keratinocytes with fibroblasts;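 also: read 24 h after compound addition; fitted for both signal gain and loss against DMSO baseline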
Outline: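 Overt cytotoxicity is assessed as total protein by sulforhodamine B staining in parallel human skin co-cultures at 24 h after dosing. DMSO serves as negative control and baseline.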

Measured: AC50

Oc1ccc(C(c2ccc(O)cc2)C(Cl)(Cl)Cl)cc1
active: [1] 20.9 µM | [2] 15.5 µM | [4] 23.8 µM | [5] 11.3 µM | [7] 11.7 µM | [8] 31.3 µM | [9] 13.5 µM | [10] 21.5 µM | [11] 29.3 µM | [12] 14.5 µM | [13] 26.7 µM | [14] 29.7 µM | [15] 20 µM | [16] 25.4 µM | [17] 36.4 µM | [18] 33.2 µM | [19] 24.1 µM
inactive: [3] | [6]

CCCCOC(=O)C(C)Oc1ccc(Oc2ccc(C(F)(F)F)cn2)cc1 (configuration not stated)
inactive: [1] | [2] | [3] | [4] | [5] | [6] | [7] | [8] | [9] | [10] | [11] | [12] | [13] | [14] | [15] | [16] | [17] | [18] | [19]

Cc1nn(C)c(Oc2ccccc2)c1C=NOCc1ccc(C(=O)OC(C)(C)C)cc1
active: [2] 16.3 µM | [4] 27.9 µM | [7] 4.21 µM | [9] 6.94 µM | [10] 18.8 µM | [11] 15.4 µM | [14] 34.5 µM | [15] 13.9 µM | [16] 24.2 µM | [18] 13 µM
inactive: [1] | [3] | [5] | [6] | [8] | [12] | [13] | [17] | [19]

CSC(=O)c1cccc2nnsc12
inactive: [1] | [3] | [4] | [5] | [6] | [7] | [8] | [9] | [10] | [11] | [12] | [13] | [14] | [15] | [16] | [17] | [18] | [19]
active: [2] 20 µM

C#CCOC(=O)[C@@H](C)Oc1ccc(Oc2ncc(Cl)cc2F)cc1
active: [9] 14.9 µM
inactive: [1] | [2] | [3] | [4] | [5] | [6] | [7] | [8] | [10] | [11] | [12] | [13] | [14] | [15] | [16] | [17] | [18] | [19]

O=C(Nc1ccc([N+](=O)[O-])cc1Cl)c1cc(Cl)ccc1O
active: [1] 0.826 µM | [2] 0.643 µM | [4] 0.148 µM | [5] 0.148 µM | [7] 0.148 µM | [9] 0.148 µM | [10] 0.912 µM | [11] 0.063 µM | [12] 0.149 µM | [13] 0.148 µM | [14] 0.227 µM | [15] 0.148 µM | [16] 0.148 µM | [17] 1.24 µM | [18] 0.148 µM | [19] 0.148 µM
inactive: [3] | [6] | [8]

CCCCOCCOCCOCc1cc2c(cc1CCC)OCO2
inactive: [1] | [2] | [3] | [4] | [6] | [8] | [12] | [13] | [15] | [16] | [17] | [18] | [19]
active: [5] 20 µM | [7] 20 µM | [9] 31 µM | [10] 12.9 µM | [11] 25.3 µM | [14] 3.97 µM

COC(=O)c1ccc(I)cc1S(=O)(=O)NC(=O)Nc1nc(C)nc(OC)n1
inactive: [1] | [2] | [3] | [4] | [5] | [6] | [7] | [8] | [9] | [10] | [11] | [12] | [13] | [14] | [15] | [16] | [17] | [18] | [19]

CC(=O)[C@H]1CC[C@H]2[C@@H]3CCC4=CC(=O)CC[C@]4(C)[C@H]3CC[C@]12C
active: [7] 24 µM | [9] 14.7 µM
inactive: [1] | [2] | [3] | [4] | [5] | [6] | [8] | [10] | [11] | [12] | [13] | [14] | [15] | [16] | [17] | [18] | [19]

CCN(CC)C(=O)c1cccc(C)c1
inactive: [1] | [2] | [3] | [4] | [5] | [6] | [7] | [8] | [9] | [10] | [11] | [12] | [13] | [14] | [15] | [16] | [17] | [18] | [19]

COc1c(Cl)ccc(Cl)c1C(=O)O
inactive: [1] | [2] | [3] | [4] | [5] | [6] | [7] | [8] | [9] | [10] | [11] | [12] | [13] | [14] | [15] | [16] | [17] | [18] | [19]

O=C(c1ccccc1)C1CCCCC1
inactive: [1] | [2] | [3] | [4] | [5] | [6] | [7] | [8] | [9] | [10] | [11] | [12] | [13] | [14] | [15] | [16] | [17] | [18] | [19]

c1ccc(Nc2ccccc2)cc1
inactive: [1] | [2] | [3] | [4] | [5] | [6] | [7] | [8] | [9] | [10] | [11] | [12] | [13] | [14] | [15] | [16] | [17] | [18] | [19]
